From PubChem BioAssay (Tox21) come the findings set out here.

Assay [1] in a line: qHTS assay for small molecules that induce genotoxicity in human embryonic kidney cells expressing luciferase-tagged ATAD5 (AID 651632). Also: nearly all actives have a fitted effect of over 15% in size. A digest of the protocol:
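HEK293T cells carrying a luciferase reporter tagged to ATAD5 were exposed to compound or DMSO vehicle for 16 hr at 37C, 5% CO2. Amplite was added, and after 30 min at room temperature luciferase activity was read as a marker of ATAD5 induction.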

Assay [2] is described as follows: qHTS assay for small molecule agonists of the p53 signaling pathway - cell viability (AID 651633; calls by dose curve; also: nearly all actives have a fitted effect of over 30% in size; also: potency is read from the fitted curve at half-maximal effect). The gist of the method: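 Viability counter-read: CellTiter-Glo luminescence (30 min, room temperature) in the same p53RE-bla plates. These plates had been exposed to compounds for 16 h at 37 C.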
The nature of assay [3]: qHTS assay for small molecules that induce genotoxicity in human embryonic kidney cells expressing luciferase-tagged ATAD5 - cell viability (AID 651634; calls by dose curve; also: nearly all actives have a fitted effect of over 25% in size; also: potency is read from the fitted curve at half-maximal effect). A digest of the protocol: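 HEK293T cells expressing luciferase-tagged ATAD5 were exposed to compound or DMSO for 15.5 hr at 37C, 5% CO2. Viability was then read as live-cell protease activity by CellTiter-Fluor fluorescence after 30 min at 37C.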
For orientation: Quantitative high-throughput screening tests each substance at several concentrations.

A short description of assay [4]: qHTS assay for small molecule disruptors of the mitochondrial membrane potential - cell viability (AID 720634; calls by dose curve; also: nearly all actives have a fitted effect of over 20% in size; also: potency is read from the fitted curve at half-maximal effect). A digest of the protocol: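 HepG2 cells seeded overnight at 37 C, then exposed to compound or DMSO for 1 hr at 37 C, 5% CO2. m-MPI dye added, then CellTiter-Glo for 30 min at room temperature; viability read as ATP luminescence.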
Assay [5] in a line: qHTS assay for small molecule disruptors of the mitochondrial membrane potential (AID 720635). Also: potency is read from the fitted curve at half-maximal effect. A digest of the protocol:
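Mitochondrial membrane potential tracked with Mito-MPS dye, red aggregates (ex 540/em 590 nm) against green monomers (ex 490/em 535 nm). Compound treatment 1 hr at 37C, dye 30 min in HepG2.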

Assay [6] is described as follows: qHTS assay to test for compound auto fluorescence at 590 nm (red) in HepG2 cells (AID 720674). A digest of the protocol: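 We screened compounds on adherent HepG2 cells, incubating them for an hour at 37 C in 5% CO2 before reading emission at 590 nm under 540 nm excitation; values reflect equivalence to Rose Bengal sodium fluorescence.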
Assay [7] is described as follows: qHTS assay to test for compound auto fluorescence at 460 nm (blue) in HEK293 cells (AID 720678). A digest of the protocol: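 Blue read-out at excitation 405 nm and emission 460 nm follows overnight compound exposure of HEK293 cells at 37C in 5% CO2. Activity is given as auto fluorescence equivalency to triamterene.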
Assay [8] is described as follows: qHTS assay to test for compound auto fluorescence at 590 nm (red) in HEK293 cells (AID 720679). A digest of the protocol: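 Red channel, Ex/Em 540/590nm; signal expressed as equivalency to Rose Bengal sodium. HEK293, 2,000 cells/well, 10% dialyzed FBS; 23 nL compound pinned after 4-5 hr attachment; overnight 37C/5% CO2 before reading.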
Assay [9] can be described thus: qHTS assay to test for compound auto fluorescence at 535 nm (green) in HEK293 cells (AID 720680).
Assay [10] can be described thus: qHTS assay to test for compound auto fluorescence at 460 nm (blue) in HEK293 cell free culture (AID 720681). A digest of the protocol: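 Blue fluorescence (Ex 405/Em 460 nm, triamterene-equivalent) was read immediately after pin transfer of compound or DMSO into medium (DMEM, 10% FBS) without cells.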
Assay [11] is described as follows: qHTS assay to test for compound auto fluorescence at 535 nm (green) in HEK293 cell free culture (AID 720682). The gist of the method: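 Read-out: 485/535 nm fluorescence intensity, calibrated against fluorescein. Medium only (DMEM + 10% FBS, no cells); test compound or DMSO vehicle added by pintool before plate reading.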
The nature of assay [12]: qHTS assay to test for compound auto fluorescence at 590 nm (red) in HEK293 cell free culture (AID 720683). A digest of the protocol: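 Red-channel autofluorescence of compounds in culture medium (DMEM, 10% FBS), no cells, measured at 540/590 nm. Rose Bengal sodium is the reference fluorophore for equivalence.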
Assay [13] in a line: qHTS assay to test for compound auto fluorescence at 460 nm (blue) in HepG2 cell free culture (AID 720685). A digest of the protocol:
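Compound (23 nL) or DMSO pinned into cell-free MEM with 10% FBS; blue fluorescence read at 405/460 nm excitation/emission, expressed as auto-fluorescence equivalency to triamterene.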

A short description of assay [14]: qHTS assay to test for compound auto fluorescence at 535 nm (green) in HepG2 cell free culture (AID 720686).
Assay [15] is described as follows: qHTS assay to test for compound auto fluorescence at 460 nm (blue) in HepG2 cells (AID 720687). The gist of the method: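 Blue-channel autofluorescence (Ex/Em 405/460 nm, triamterene-equivalent) was measured after 1 hr compound exposure at 37 C, 5% CO2. Cells were HepG2, plated overnight at 37 C in MEM plus 10% FBS.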
Assay [16] in a line: qHTS assay to test for compound auto fluorescence at 535 nm (green) in HepG2 cells (AID 720675).
Assay [17] is described as follows: qHTS assay to test for compound auto fluorescence at 590 nm (red) in HepG2 cell free culture (AID 720684). The gist of the method: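 Steps: dispense MEM/10% FBS medium, no cells; pin compound or DMSO vehicle; read red channel, Ex/Em 540/590 nm. Output given as Rose Bengal sodium equivalents.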
Assay [18] concerns the target Glucocorticoid receptor (Homo sapiens) (UniProt P04150). Nature of the assay: qHTS assay to identify small molecule agonists of the glucocorticoid receptor (GR) signaling pathway (AID 720691; active = well fitted activation curve with a large enough effect in the signal ratio in the repeat runs, not every such curve was filed as active; the % refers to the signal ratio). The note with it: GR-bla HeLa, beta-lactamase reporter ratio, 18 h; activation: at 62.4 µM (top of the series). The gist of the method: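 GR-bla HeLa cells (beta-lactamase reporter under glucocorticoid response element) were plated 4 h at 37 C/5% CO2, given compounds in DMSO, and incubated 18 h at 37 C. LiveBLAzer B/G FRET substrate was added for 2 h at room temperature, then fluorescence intensity read.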

Assay [19] has the same target. Nature of the assay: qHTS assay to identify small molecule antagonists of the glucocorticoid receptor (GR) signaling pathway (AID 720692; active = well fitted inhibition curve with a large enough effect in the signal ratio in the repeat runs, not every such curve was filed as active; the % refers to the signal ratio). The gist of the method: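 GR-bla HeLa cells (beta-lactamase reporter under glucocorticoid response element) were pre-plated 4 h at 37 C, treated with compounds plus 5 nM dexamethasone (final) for 18 h, then read by LiveBLAzer B/G FRET fluorescence after 2 h.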

Where “and” joins values, the source holds several entries; their conditions need not be identical. Equal values may be shown once. Records with an inconclusive call do not appear. Calls of active or inactive are those of the source. Unless noted, calls follow the shape of the dose curve; as a rule, active = well fitted curve in the direction sought with a large enough effect in the repeat runs; inconclusive = weak or mixed curves; inactive = no such curve, though single readings can be large; an effect the other way counts as inactive or inconclusive.

Sequence of Glucocorticoid receptor (Homo sapiens) (P04150 whole entry, looked up): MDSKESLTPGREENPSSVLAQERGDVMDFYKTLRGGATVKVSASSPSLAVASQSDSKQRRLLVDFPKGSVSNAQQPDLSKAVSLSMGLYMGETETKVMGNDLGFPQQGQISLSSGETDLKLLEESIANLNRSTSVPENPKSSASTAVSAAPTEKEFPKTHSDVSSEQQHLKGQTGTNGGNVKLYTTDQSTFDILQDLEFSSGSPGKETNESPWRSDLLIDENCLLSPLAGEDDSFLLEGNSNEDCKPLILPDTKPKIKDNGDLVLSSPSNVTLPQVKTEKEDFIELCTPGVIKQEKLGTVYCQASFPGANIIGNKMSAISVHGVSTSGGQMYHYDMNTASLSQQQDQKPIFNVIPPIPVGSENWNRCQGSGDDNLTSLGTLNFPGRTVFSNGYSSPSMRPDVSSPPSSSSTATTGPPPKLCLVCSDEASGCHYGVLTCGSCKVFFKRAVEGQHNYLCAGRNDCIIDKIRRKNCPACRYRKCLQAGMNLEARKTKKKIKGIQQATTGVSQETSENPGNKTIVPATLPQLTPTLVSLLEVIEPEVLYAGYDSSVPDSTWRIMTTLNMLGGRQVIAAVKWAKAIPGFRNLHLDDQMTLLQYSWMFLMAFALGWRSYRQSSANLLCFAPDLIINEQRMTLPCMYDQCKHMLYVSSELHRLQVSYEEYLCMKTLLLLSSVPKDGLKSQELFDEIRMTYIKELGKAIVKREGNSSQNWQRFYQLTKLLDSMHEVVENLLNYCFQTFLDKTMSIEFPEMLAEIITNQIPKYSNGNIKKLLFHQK

Consider `Oc1cccc(-c2c3nc(c(-c4cccc(O)c4)c4ccc([nH]4)c(-c4cccc(O)c4)c4nc(c(-c5cccc(O)c5)c5ccc2[nH]5)CC4)C=C3)c1`, for which the Potency entry in assay [1], in assay [4], in assay [6], in assay [7], in assay [8] and in [10] was “inactive” each time. Besides, the Potency result in [12], in assay [13], in assay [14] and in assay [15] was “inactive” in each case. For the same compound, the Potency is 9.44 µM (active) in assay [2]; 13.3 µM (active) and 11.9 µM (active) in assay [3]; 26.6 µM (active) in assay [5]. Further, the result in assay [9] and in [11] was inactive.
Take `CC(C)C(C)(C)C(C)(C)C(C)(C)S`: the Potency result in [1], in assay [2], in assay [3], in assay [6], in assay [16] and in [7] was “inactive” each time. Besides, the Potency entry in assay [8], in assay [10], in [12], in assay [17], in assay [13] and in assay [14] was “inactive” each time. Besides, the Potency result in [15] is “inactive”. Besides, in assay [9], the outcome was inactive.
For `CCC(C)Nc1ccc(NC(C)CC)cc1` (stereo not drawn), the Potency entry in [1], in [3], in [6], in assay [7], in [8] and in assay [10] was “inactive” throughout. For the same compound, the Potency result in assay [12], in [13], in assay [14] and in assay [15] was “inactive” throughout. Also, the Potency in [2] is 14 µM (active); in assay [4] it was 44.1 µM (active); in [5] it was 8.8 µM (active). In addition, the call in [9] was inactive.
As for `CC(C)c1ccc2c(c1)CC[C@H]1[C@](C)(CN)CCC[C@]21C`, the Potency result in assay [1], in assay [6], in [16], in assay [7], in assay [8] and in assay [12] was “inactive” each time. In addition, the Potency entry in [17] and in assay [15] was “inactive” throughout. Moreover, the values for the Potency in assay [2] and in assay [3] were 27.3 µM (active) and 38.6 µM (active), respectively. Besides, the call in assay [9] was inactive.
Turning to `OC1(c2ccc(Cl)c(C(F)(F)F)c2)CCN(CCCC(c2ccc(F)cc2)c2ccc(F)cc2)CC1`, the Potency result in assay [1], in [4], in assay [6], in [16], in [7] and in [10] was “inactive” each time. Besides, the Potency entry in assay [12], in [17], in assay [13], in [14] and in [15] was “inactive” each time. For the same compound, the Potency is 9.44 µM (active) in assay [2] and 23.7 µM (active) in [3]. Further, the outcome in [9] and in assay [11] was inactive.
Turning to `Oc1ccc2c(c1)-c1ccccc1C2`, the Potency entry in assay [1], in assay [2], in [3], in assay [6], in assay [16] and in [7] was “inactive” in each case. In addition, the Potency entry in assay [8], in assay [10], in assay [12], in assay [17], in [13] and in [14] was “inactive” in each case. For the same compound, in assay [15], the Potency entry is “inactive”. Further, the Potency in assay [5] is 9.69 µM (active). Moreover, the outcome in assay [9] and in assay [11] was inactive.
For the compound `CC(C)CCCCCCCCCCCCCCC(=O)O`, the Potency entry in assay [1], in assay [3], in [6], in [16], in assay [7] and in [8] was “inactive” each time. Besides, the Potency result in assay [10], in assay [12], in [13], in [14], in assay [15] and in assay [18] was “inactive” each time. In addition, the Potency entry in [19] was “inactive”. Also, the Potency in [2] was 61.1 µM (active). Also, the compound was called inactive in assay [9] and in assay [11].
For the compound `Nc1c(Cl)cc(Cl)cc1Cl`, the Potency result in assay [1], in assay [2], in assay [3], in assay [4], in assay [6] and in assay [16] was “inactive” in each case. Moreover, the Potency entry in assay [7], in assay [8], in assay [10], in assay [12], in assay [17] and in assay [14] was “inactive” each time. In addition, the Potency entry in [15], in assay [18] and in [19] was “inactive” in each case. For the same compound, the outcome in assay [9] and in [11] was inactive.
